The record followed here is PubChem BioAssay.

The source made the active and inactive calls.

Test [1] in a line: binders of probe aFSTL3 on microarray, primary screen, stem cell growth factor project, biochemical, small-molecule microarray, fluorescence 635/667 (AID 1064).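 Further: measures binding of the biotinylated anti-FSTL3 antibody to printed compounds.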 The conditions noted are these: higher = more signal.
Test [2] in a line: binders from COS7 lysate, DM2A8 probe, primary screen, torsin A project, cell lysate, small-molecule microarray, fluorescence 635/667 (AID 1065). The conditions noted are these: higher = more signal, COS7 lysate expressing mutant human TOR1A.
The nature of test [3]: binders of probe aFGF2 on microarray, primary screen, stem cell growth factor project, biochemical, small-molecule microarray, fluorescence 635/667 (AID 1067).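 Further: measures binding of biotinylated aFGF2 protein to printed compounds on slides; z-score merges feature fluorescence and signal-to-noise across triplicate slides.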 As to conditions: higher = more signal.
Test [4] is described as follows: binders of probe aFGF10 on microarray, primary screen, stem cell growth factor project, biochemical, small-molecule microarray, fluorescence 635/667 (AID 1071).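 Further: score merges 667 nm spot intensity and signal to noise from triplicate slides.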 As to conditions: higher = more signal.
Test [5] addresses Neurogenic locus notch homolog protein 2 (Homo sapiens) (UniProt Q04721). Put plainly: Notch2 binders on small-molecule microarrays, primary screen, biochemical, small-molecule microarray, 635 nm fluorescence, stem cell growth factors (AID 1073). The conditions noted are these: Notch2 binding, higher = more signal.
Test [6] has as its target Pro-neuregulin-1, membrane-bound isoform (Homo sapiens) (UniProt Q02297). Put plainly: NRG1 binders on small-molecule microarrays, primary screen, psychiatric disease protein project, biochemical, small-molecule microarray, fluorescence 635/667 (AID 1075).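 Further: score combines 667 nm spot fluorescence with signal to noise.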 The conditions noted are these: NRG1 binding, 635 nm fluorescence, higher = more signal.
Test [7] has as its system Neuregulin-1 EGF-like domain. As to the kind of experiment: binders of neuregulin-1 EGF-like domain, primary screen, biochemical, small-molecule microarray, 635 nm fluorescence (AID 1081).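 Further: binding of the protein to compounds printed on small-molecule microarray slides.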 As to conditions: small-molecule microarray binding, higher = more signal.
Test [8] in a line: FRG1 promoter luciferase signal modulators, primary screen, FRG1 inhibition for FSHD, cell-based, C2C12 myotubes, firefly/Renilla luciferase, luminescence (AID 1084). The conditions noted are these: higher = more signal, called active from +8 up or from −8 down.
A short description of test [9]: binders of probe aFST on microarray, primary screen, stem cell growth factor project, biochemical, small-molecule microarray, fluorescence 635/667 (AID 1086).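 Further: score merges 667 nm fluorescence with signal-to-noise of each printed compound spot.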 As to conditions: higher = more signal.
Test [10] can be described thus: binders of probe aHhip on microarray, primary screen, stem cell growth factor project, biochemical, small-molecule microarray, fluorescence 635/667 (AID 1087).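 Further: score merges spot fluorescence at 667nm with spot signal to noise ratio.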 As to conditions: higher = more signal.

Pro-neuregulin-1, membrane-bound isoform (Homo sapiens), sequence (Q02297 whole entry, looked up, the tested form may be a part, canonical isoform): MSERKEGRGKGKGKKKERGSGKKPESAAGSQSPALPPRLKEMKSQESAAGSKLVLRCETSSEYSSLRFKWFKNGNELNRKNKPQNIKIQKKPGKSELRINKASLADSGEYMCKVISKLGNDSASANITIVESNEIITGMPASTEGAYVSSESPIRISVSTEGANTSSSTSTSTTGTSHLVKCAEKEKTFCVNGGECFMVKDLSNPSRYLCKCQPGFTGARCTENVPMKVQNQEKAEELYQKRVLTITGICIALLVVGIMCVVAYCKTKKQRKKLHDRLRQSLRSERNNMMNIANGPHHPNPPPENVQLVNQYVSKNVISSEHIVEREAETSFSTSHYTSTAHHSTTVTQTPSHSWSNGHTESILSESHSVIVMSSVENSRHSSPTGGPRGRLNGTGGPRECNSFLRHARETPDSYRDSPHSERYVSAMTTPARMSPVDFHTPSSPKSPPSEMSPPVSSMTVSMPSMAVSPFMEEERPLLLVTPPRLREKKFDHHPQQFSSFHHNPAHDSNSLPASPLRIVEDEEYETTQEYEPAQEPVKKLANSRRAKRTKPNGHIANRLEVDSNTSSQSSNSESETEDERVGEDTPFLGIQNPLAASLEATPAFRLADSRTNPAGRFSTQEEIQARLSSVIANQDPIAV
Neurogenic locus notch homolog protein 2 (Homo sapiens), sequence (Q04721 whole entry, looked up, canonical isoform): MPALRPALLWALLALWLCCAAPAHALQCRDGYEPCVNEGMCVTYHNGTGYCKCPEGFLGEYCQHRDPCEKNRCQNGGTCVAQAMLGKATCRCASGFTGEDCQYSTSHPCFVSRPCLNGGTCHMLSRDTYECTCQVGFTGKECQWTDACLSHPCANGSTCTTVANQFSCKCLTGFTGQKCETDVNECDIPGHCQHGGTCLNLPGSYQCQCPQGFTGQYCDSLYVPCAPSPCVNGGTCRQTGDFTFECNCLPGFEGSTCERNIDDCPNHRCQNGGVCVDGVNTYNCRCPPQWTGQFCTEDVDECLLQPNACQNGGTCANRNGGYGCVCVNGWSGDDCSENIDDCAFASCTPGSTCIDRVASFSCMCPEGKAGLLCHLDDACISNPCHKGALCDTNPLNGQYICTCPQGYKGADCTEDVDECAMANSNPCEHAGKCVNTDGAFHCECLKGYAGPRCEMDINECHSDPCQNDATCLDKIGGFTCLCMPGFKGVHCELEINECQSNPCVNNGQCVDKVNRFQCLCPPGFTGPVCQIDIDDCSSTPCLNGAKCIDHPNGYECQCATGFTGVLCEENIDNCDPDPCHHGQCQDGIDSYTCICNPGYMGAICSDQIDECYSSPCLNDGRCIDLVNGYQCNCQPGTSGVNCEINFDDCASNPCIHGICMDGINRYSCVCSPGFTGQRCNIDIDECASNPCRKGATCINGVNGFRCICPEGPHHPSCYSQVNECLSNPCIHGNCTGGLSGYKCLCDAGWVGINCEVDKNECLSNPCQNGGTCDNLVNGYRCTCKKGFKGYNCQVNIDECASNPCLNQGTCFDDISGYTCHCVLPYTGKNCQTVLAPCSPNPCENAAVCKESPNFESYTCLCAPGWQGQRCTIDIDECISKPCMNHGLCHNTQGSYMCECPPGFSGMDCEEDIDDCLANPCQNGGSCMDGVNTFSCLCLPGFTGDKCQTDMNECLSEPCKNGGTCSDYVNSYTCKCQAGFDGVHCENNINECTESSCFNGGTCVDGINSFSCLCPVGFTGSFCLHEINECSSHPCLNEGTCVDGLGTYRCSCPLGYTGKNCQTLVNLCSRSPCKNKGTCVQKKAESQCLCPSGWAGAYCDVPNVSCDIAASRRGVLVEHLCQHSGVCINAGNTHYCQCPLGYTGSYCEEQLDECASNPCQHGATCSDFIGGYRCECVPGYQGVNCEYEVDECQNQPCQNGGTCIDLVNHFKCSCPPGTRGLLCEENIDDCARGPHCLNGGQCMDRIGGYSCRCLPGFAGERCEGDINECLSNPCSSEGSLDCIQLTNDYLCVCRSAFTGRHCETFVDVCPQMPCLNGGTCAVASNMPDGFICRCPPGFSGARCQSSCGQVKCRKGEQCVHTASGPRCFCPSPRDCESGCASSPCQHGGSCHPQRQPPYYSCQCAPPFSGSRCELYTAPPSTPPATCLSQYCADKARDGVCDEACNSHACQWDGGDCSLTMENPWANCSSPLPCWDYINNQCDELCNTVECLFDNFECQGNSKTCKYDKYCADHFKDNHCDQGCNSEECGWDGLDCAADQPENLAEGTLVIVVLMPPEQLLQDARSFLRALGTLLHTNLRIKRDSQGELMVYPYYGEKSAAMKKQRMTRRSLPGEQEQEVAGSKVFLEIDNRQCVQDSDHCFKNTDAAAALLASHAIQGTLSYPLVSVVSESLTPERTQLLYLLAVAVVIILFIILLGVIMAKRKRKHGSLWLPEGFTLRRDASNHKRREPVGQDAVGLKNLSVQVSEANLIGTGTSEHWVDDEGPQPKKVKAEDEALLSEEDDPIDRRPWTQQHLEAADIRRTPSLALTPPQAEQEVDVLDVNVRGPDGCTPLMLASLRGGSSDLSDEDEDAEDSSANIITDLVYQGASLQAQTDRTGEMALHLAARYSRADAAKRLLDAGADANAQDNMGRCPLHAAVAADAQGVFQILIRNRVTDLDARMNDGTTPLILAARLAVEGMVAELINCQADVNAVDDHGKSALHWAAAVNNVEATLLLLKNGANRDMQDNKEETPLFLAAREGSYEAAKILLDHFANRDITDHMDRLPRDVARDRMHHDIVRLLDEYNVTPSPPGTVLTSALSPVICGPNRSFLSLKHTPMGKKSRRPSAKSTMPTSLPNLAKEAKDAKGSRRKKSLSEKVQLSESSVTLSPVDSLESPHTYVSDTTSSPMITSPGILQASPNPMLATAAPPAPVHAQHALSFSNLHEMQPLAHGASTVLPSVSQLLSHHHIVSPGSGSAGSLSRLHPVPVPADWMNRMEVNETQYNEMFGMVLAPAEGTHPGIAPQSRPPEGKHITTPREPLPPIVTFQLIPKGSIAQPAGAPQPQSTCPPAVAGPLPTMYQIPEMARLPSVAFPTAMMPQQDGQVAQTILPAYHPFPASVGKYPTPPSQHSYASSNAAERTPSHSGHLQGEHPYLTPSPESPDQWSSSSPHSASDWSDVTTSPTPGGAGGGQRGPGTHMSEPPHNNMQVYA

On to `COC(=O)[C@@]1(Cc2ccc(OC)cc2)[C@H]2c3cc(C(=O)N4CCCC4)n(C[C@H](O)CO)c3C[C@H]2CN1C(=O)c1ccccc1`, for which the composite z-score is 0.288 in [1]; -0.0909 in test [2]; 0.198 in test [3]; 0.673 in test [4]; 1.13 in [5]; 1.17 in [6]. Also, the composite z-score in test [7] was 0.531; in test [9], 0.488; in test [10], 0.0749. Moreover, the z-score in test [8] was 1.13 (inactive).
On to `O=C(NCCN1CCOCC1)[C@@H]1c2ccccc2C(=O)N(Cc2cc(F)cc(C(F)(F)F)c2)[C@H]1c1ccc(CO)cc1`, for which the composite z-score in test [1] is -0.0058; in test [2], 1.09; in test [3], -0.188; in test [4], -0.71; in [5], -0.987; in test [6] it was 1.25. The values for the composite z-score in test [7], in [9] and in [10] were 0.591, -0.234 and -0.199, respectively. In addition, in test [8], the z-score was -0.0497 (inactive).
With `O=C1C2C=CC(C(O)c3ccc(-c4ccccc4)s3)N(Nc3ccccc3F)C2C(=O)N1c1ccccc1` (stereo not given), the composite z-score in [1] turned out to be 0.623; in [2], 0.0116; in [3] it was 0.0352; in test [4], 0.243; in test [5], 1.58; in [6] it was 1.65. Further, the results for the composite z-score in test [7], in [9] and in test [10] were 1.28, 0.955 and -0.0296, respectively. For the same molecule, the z-score in test [8] was 1.72 (inactive).
As for `CC(c1ccccc1)C(O)C1C=CC2C(=O)N(c3ccccc3)C(=O)C2N1Nc1ccccc1F` (stereo not given), the composite z-score was -0.0296 in test [1]; 0.267 in [2]; 0.0786 in test [3]; 0.26 in [4]; 0.917 in [5]; 1.28 in test [6]. In addition, the values for the composite z-score in test [7], in test [9] and in test [10] were 0.679, 1.34 and -0.191, respectively. Also, the z-score in test [8] is 0.985 (inactive).
As to `CC1(C)C(=O)C(c2ccccc2)=C2CN3C(=O)N(CCc4ccccc4)C(=O)C3(Cc3ccccc3)C=C21` (stereo not given), the composite z-score in [1] was 0.0442; in [2] it was -0.219; in test [3], -0.0465; in [4], 0.235; in [5] it was 1.63; in test [6], 0.328. Besides, the composite z-score in test [7] was 0.949; in test [9] it was 1.15; in [10], -0.11. Besides, the z-score in [8] is 0.586 (inactive).
`COCCCNC(=O)[C@]1(Cc2ccccc2N=[N+]=[N-])N=C(c2ccc(OCCCO)cc2)O[C@@H]1c1ccccc1CN=[N+]=[N-]`: the composite z-score in test [1] was 0.201; in test [2], 0.157; in test [3], 0.182; in test [4] it was 1.05; in test [5], 1.68; in [6], 1.49. Further, the results for the composite z-score in test [7], in [9] and in [10] were 1.33, 1.33 and -0.0296, respectively. Further, in test [8], the z-score was -0.0402 (inactive).
Consider `O=[N+]([O-])c1ccc(C[n+]2ccc(CCCO)cc2)o1`, for which the composite z-score in [1] worked out at 0.138; in [2], 0.218; in test [3], 0.0609; in test [4], 0.758; in [5], 1.53; in [6], 0.856. Moreover, the composite z-score is 1.29 in test [7], 0.181 in [9] and 0.251 in [10]. In test [8], the z-score is 0.472 (inactive).
Consider `CCOC(=O)C=Cc1cccc(OC)c1O`, for which the composite z-score in test [1] is -0.0086; in test [2], 0.689; in [3] it was -0.0894; in test [4], -0.572; in test [5], -1.37; in test [6], -0.196. Besides, the composite z-score in test [7] was 0.189; in test [9] it was -0.722; in [10], -0.439. For the same molecule, the z-score in test [8] was 6.99 (inactive).
Regarding `C=CCOC(=O)[C@@H]1[C@H]2C(=O)O[C@H](c3ccccc3)[C@H](c3ccccc3)N2[C@H](c2ccc(OCCOC(=O)[C@H]3C[C@H]4C(=O)N[C@@H](CCCC[N+](C)(C)C)C(=O)N4[C@H]3c3cccc(OCCO)c3)cc2)[C@@]12C(=O)Nc1ccc(I)cc12`, the composite z-score was -0.542 in test [1]; 0.391 in test [2]; -0.0824 in test [3]; 0.651 in [4]; 0.827 in test [5]; -0.306 in test [6]. The composite z-score is 1.17 in [7], 0.166 in [9] and 0.154 in test [10]. For the same molecule, the z-score in test [8] was 0.179 (inactive).
For `CCCCC(=O)N(Cc1ccccc1F)[C@@H]1CC(C(=O)NCCO)=C[C@H](Oc2c(I)cc(CO)cc2OC)[C@H]1O`, the composite z-score is -0.451 in test [1]; 0.686 in [2]; -0.0462 in [3]; 0.228 in test [4]; 1.17 in [5]; 1.47 in test [6]. For the same molecule, the values for the composite z-score in test [7], in test [9] and in test [10] were 1.42, 0.442 and 0.27, respectively. The z-score in test [8] is -0.84 (inactive).
In the case of `C=C(/C(=C/C[C@@H](OC(=O)c1ccncc1)c1ccc(CO)o1)c1cc(C(=O)OC)ccc1OC)C(C)C`, the composite z-score is -0.441 in [1]; 1.46 in [2]; -0.0226 in test [3]; 0.901 in [4]; 0.974 in [5]; 1.15 in test [6]. The composite z-score in [7] came out at 0.954; in test [9], 0.377; in [10] it was 0.0373. For the same molecule, the z-score in [8] was -1.13 (inactive).
With `Cn1c2c(c3ccccc31)C(=O)C1NC2C=CC1(C)C(=O)OCc1ccccc1` (stereo not given), the composite z-score in test [1] was 1.03; in [2] it was 0.979; in [3], -0.176; in test [4], -1.31; in [5], -1.15; in test [6] it was 1.06. Besides, the composite z-score in [7] is 0.467; in test [9] it was -0.478; in test [10] it was -0.0645. For the same molecule, the z-score in [8] was -1.52 (inactive).
As to `COc1ccc([Si](C)(C)[C@H]2[C@H](CCO)O[C@@]3(C(=O)N(Cc4ccccc4)c4ccc(N5C(=O)COc6ccccc65)cc43)[C@@H]2C)cc1`, the composite z-score in [1] was 0.253; in test [2] it was -0.113; in test [3] it was -0.0692; in test [4] it was 0.264; in [5], 0.167; in test [6], 1.06. For the same molecule, the composite z-score in test [7] is 0.487; in test [9] it was 0.0228; in [10] it was 0.357. Also, the z-score in [8] is -1.69 (inactive).
For `COc1ccc([Si](C)(C)[C@@H]2[C@@H](CCO)O[C@]3(C(=O)N(Cc4cccc(N(C=O)c5ccccc5)c4)c4ccccc43)[C@H]2C)cc1`, the composite z-score in test [1] is 0.318; in test [2], 0.526; in test [3], -0.0784; in [4] it was -0.126; in [5], 0.199; in [6] it was 0.835. In addition, the composite z-score in test [7] stood at 0.787; in test [9], 0.316; in test [10], 0.0524. For the same molecule, the z-score in [8] is -0.198 (inactive).
